Here are results for 13 molecules from PubChem BioAssay (Tox21).

Where “and” joins values, the source holds several entries; their conditions need not be identical. Equal entries are not always repeated. Results filed as inconclusive are left out. Some structures have more than one record in an assay (separate samples or runs), and their calls can disagree. Calls of active or inactive are those of the source. Unless noted, the call rests on the fitted dose curve; in most records, active means well fitted curve in the direction sought with a large enough effect in the repeat runs; inconclusive means weak or mixed curves; inactive means no such curve, though single readings can be large; an effect the other way counts as inactive or inconclusive.

A short description of assay [1]: qHTS assay to identify small molecule HDAC inhibitors (AID 1259364). Further: potency means the concentration at half of the fitted maximal effect.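 Further: wild-type HCT-116 cells with endogenous class I/II HDAC activity; nearly all actives have a fitted effect of over 45% in size.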 In outline: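 Read-out: luminescence of HDAC-Glo I/II reagent, 30 min RT, reflecting class I/II deacetylase activity in whole HCT-116 cells pre-exposed 2 h to DMSO-dissolved compounds.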
Assay [2] in a line: qHTS assay to identify small molecule HDAC inhibitors - cell viability counter screen (AID 1259365). Further: series mostly up to about 92 µM; nearly all actives have a fitted effect of over 50% in size. Put shortly: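 Measured quantity is CellTiter-Glo luminescence from wild-type HCT-116 cells after compound incubation of 2hr at 37C, 5% CO2; reagent developed 30min at room temperature.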
(Quantitative high-throughput screening tests each substance at several concentrations.)

Assay [3] in a line: qHTS assay to identify small molecule agonists of the sonic hedgehog signaling (Shh) pathway - cell viability counter screen (AID 1259366). Further: nearly all actives have a fitted effect of over 50% in size. Further: potency means the concentration at half of the fitted maximal effect. In outline:
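In quantitative high-throughput format, 3T3 Gli1-Luc cells were exposed to compounds for 24hr and multiplexed for viability using CellTiter-Fluor, incubated 1hr at 37C before the fluorescence read.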

Assay [4] in a line: qHTS assay to identify small molecule antagonists of the sonic hedgehog signaling (Shh) pathway - cell viability counter screen (AID 1259367). Further: nearly all actives have a fitted effect of over 55% in size. Further: potency means the concentration at half of the fitted maximal effect. Put shortly:
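Seed 3T3 Gli1-Luc cells at 2,000 per well; incubate 4 hr; add compound in DMSO, then conditioned medium; incubate at 37C with 5% CO2; add CellTiter-Fluor after 23 hr; read fluorescence 1 hr later.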

Assay [5] is described as follows: qHTS assay to identify small molecule agonists of the sonic hedgehog signaling (Shh) pathway (AID 1259368; calls by dose curve;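 further: NIH/3T3-derived 3T3Gli1-Luc cells carrying a stable Gli1-driven firefly luciferase reporter; series mostly up to about 92 µM; nearly all actives have a fitted effect of over 15% in size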). In outline:
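A Gli1 transcriptional response element controlled firefly luciferase in 3T3Gli1-Luc cells. Compounds and a positive control were added 4 hr after plating, and cells were incubated a further 24 hr at 37 C before luminescence detection.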

Assay [6] is described as follows: qHTS assay to identify small molecule antagonists of the sonic hedgehog signaling (Shh) pathway (AID 1259369; calls by dose curve; further: nearly all actives have a fitted effect of over 45% in size; further: potency means the concentration at half of the fitted maximal effect). Put shortly: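 For antagonist detection, the reporter line received test compounds together with conditioned medium, incubated 24hr at 37 C, 5% CO2, then luminescence was recorded following 30min room-temperature luciferase reagent incubation.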
A short description of assay [7]: qHTS assay to identify small molecule agonists of the androgen receptor (AR) signaling pathway in the presence of an antagonist - cell viability counter screen (AID 1259379).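 Further: MDA-kb2 human breast cancer cells carrying an MMTV luciferase reporter; series mostly up to about 92 µM; nearly all actives have a fitted effect of over 25% in size.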 In outline:
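Seed MDA-kb2 at 3,000 cells/well; incubate 5 hr, 37C, 0% CO2. Add nilutamide to 3.0uM final, then pin compounds at 15 concentrations. Incubate 16 hr. Add CellTiter-Fluor at 15 hr, read fluorescence after 1 hr.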

Assay [8] in a line: qHTS assay to identify small molecule agonists of the estrogen receptor beta (ER-beta) signaling pathway - cell viability counter screen (AID 1259380). Further: nearly all actives have a fitted effect of over 30% in size. Further: potency means the concentration at half of the fitted maximal effect. Put shortly: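 CellTiter-Glo read, 30 min RT, same wells as bla assay; cells ER-beta-UAS-bla HEK293T; 16 hr compound, 37C; medium 2% charcoal-stripped FBS.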
For assay [9], the target named is Androgen receptor (Homo sapiens) (UniProt P10275). Put plainly: qHTS assay to identify small molecule agonists of the androgen receptor (AR) signaling pathway in the presence of an antagonist (AID 1259381; calls by dose curve; further: nearly all actives have a fitted effect of over 15% in size). Put shortly: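 Test compounds at 15 concentrations were incubated for 16hr with MDA-kb2 reporter cells in presence of 3.0uM nilutamide (final). Signal: ONE-Glo luciferase luminescence.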
Sequence of Androgen receptor (Homo sapiens) (P10275 whole entry, looked up): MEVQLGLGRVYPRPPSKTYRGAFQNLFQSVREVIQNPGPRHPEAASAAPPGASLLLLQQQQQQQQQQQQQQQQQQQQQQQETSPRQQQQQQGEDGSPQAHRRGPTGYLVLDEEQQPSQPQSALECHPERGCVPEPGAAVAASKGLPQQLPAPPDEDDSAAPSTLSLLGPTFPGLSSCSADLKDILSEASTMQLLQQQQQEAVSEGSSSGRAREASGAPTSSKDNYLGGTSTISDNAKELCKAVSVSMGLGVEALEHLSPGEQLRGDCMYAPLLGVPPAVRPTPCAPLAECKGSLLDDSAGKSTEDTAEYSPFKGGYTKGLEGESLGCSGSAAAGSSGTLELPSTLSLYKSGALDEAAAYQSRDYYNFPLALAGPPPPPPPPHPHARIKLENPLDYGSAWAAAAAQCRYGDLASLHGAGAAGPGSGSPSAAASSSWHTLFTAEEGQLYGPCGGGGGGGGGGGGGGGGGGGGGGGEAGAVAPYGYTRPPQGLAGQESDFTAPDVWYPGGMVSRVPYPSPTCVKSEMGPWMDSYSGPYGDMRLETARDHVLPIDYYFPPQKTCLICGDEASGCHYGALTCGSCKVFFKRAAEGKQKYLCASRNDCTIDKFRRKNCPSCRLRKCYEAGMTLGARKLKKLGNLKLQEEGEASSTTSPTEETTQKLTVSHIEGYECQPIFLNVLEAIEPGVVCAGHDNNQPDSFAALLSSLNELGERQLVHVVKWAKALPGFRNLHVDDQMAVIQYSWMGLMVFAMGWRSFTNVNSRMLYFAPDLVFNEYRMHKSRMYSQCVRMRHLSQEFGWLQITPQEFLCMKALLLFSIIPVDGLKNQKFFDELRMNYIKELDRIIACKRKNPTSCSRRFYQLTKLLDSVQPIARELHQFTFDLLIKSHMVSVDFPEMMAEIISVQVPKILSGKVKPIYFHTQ

The nature of assay [10]: qHTS assay to identify small molecule antagonists of the estrogen receptor beta (ER-beta) signaling pathway - cell viability counter screen (AID 1259382). Further: series mostly up to about 92 µM; nearly all actives have a fitted effect of over 55% in size. In outline:
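In this multiplexed counter screen, cells were seeded at 2,000 per well in medium with 2% charcoal-stripped FBS and incubated 6 hr before compound and 1nM final E2 were added. Sixteen hours later, ATP-based luminescence reported viability.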

The nature of assay [11]: qHTS assay to identify small molecule agonists or antagonists of the thyroid stimulating hormone receptor (TSHR) signaling pathway - wild type cell line counter screen (AID 1259384; calls by dose curve). Put shortly: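 Wild-type Hek293 cells, 800/well, 18 h at 37C, then compound with Ro20-1724 for 30 min RT. cAMP by HTRF (cAMP-d2/anti-cAMP cryptate), 1 h RT, fluorescence read. 15 concentrations, triplicates.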

The target of assay [12] is Thyrotropin receptor (Homo sapiens) (UniProt P16473). The assay is described as follows: qHTS assay to identify small molecule antagonists of the thyroid stimulating hormone receptor (TSHR) signaling pathway (AID 1259385; calls by dose curve; further: nearly all actives have a fitted effect of over 20% in size). Put shortly: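 TSHR-HEK293 cells (800/well) plated 18 h, then compounds with Ro20-1724 and TSH at 1.5 ng/mL final, 30 min at room temperature. cAMP quantified by HTRF (cAMP-d2/anti-cAMP-cryptate, 1 h); 15 concentrations in triplicate.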
Sequence of Thyrotropin receptor (Homo sapiens) (P16473 whole entry, looked up): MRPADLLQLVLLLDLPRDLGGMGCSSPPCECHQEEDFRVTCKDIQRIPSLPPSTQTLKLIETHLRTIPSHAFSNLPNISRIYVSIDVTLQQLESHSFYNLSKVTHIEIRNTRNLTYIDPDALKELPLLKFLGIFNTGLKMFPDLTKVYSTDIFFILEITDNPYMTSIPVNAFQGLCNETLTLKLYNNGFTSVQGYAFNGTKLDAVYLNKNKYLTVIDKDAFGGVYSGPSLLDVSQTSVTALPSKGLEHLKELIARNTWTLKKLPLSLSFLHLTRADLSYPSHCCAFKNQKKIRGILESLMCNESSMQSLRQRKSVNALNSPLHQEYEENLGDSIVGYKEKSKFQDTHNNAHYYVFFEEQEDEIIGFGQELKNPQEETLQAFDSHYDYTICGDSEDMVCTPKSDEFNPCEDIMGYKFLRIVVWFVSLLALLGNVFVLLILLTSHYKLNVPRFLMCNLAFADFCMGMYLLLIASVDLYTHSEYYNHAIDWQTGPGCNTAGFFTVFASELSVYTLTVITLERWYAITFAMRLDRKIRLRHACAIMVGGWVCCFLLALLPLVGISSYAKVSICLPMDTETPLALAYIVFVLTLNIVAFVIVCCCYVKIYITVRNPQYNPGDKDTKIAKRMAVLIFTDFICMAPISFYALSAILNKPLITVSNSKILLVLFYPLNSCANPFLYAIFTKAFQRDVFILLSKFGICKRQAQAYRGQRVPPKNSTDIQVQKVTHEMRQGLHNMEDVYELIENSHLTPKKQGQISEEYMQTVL

Assay [13] is described as follows: qHTS assay to identify small molecule agonists of the estrogen receptor alpha (ER-alpha) signaling pathway in the presence of an antagonist - cell viability counter screen (AID 1259386).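 Further: series mostly up to about 92 µM; cells exposed to compounds for 22 h at 37 °C before the viability read; nearly all actives have a fitted effect of over 30% in size.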 In outline:
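Viability counter screen using VM7Luc4E2 (full-length ER-alpha, four ERE-luciferase). The cells were treated with compounds alongside ICI-182,780 10.0nM for 22hr, and live-cell protease fluorescence was quantified with CellTiter-Fluor.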

Assay [14] deals with Progesterone receptor (Homo sapiens) (UniProt P06401). The assay is described as follows: qHTS assay to identify small molecule agonists of the progesterone receptor (PR) signaling pathway (AID 1346784; calls by dose curve; further: nearly all actives have a fitted effect of over 30% in size). Put shortly:
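Reporter assay, GripTite PR-UAS-bla HEK 293T cells: 16 hr exposure to DMSO-dissolved compounds at 37C, 5% CO2, in steroid-depleted (2% charcoal-stripped FBS) medium; beta-lactamase measured by FRET fluorescence.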

Assay [15] deals with Estrogen receptor (Homo sapiens) (UniProt P03372). Put plainly: qHTS assay to identify small molecule agonists of the estrogen receptor alpha (ER-alpha) signaling pathway in the presence of an antagonist (AID 1259383; calls by dose curve; further: top concentration of the series differs between compounds; nearly all actives have a fitted effect of over 15% in size). Put shortly:
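Stably transfected VM7Luc4E2 reporter cells, kept 5 days in charcoal-stripped serum, received ICI-182,780 at 10.0nM final before compound addition. Following 22hr incubation at 37C and 5% CO2, luciferase signal was read by luminescence.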

Assay [16] deals with Estrogen receptor beta (Homo sapiens) (UniProt Q92731). Put plainly: qHTS assay to identify small molecule agonists of the estrogen receptor beta (ER-beta) signaling pathway (AID 1259377; active means well fitted activation curve with a large enough effect in the signal ratio in the repeat runs, not every such curve was filed as active; the % refers to the signal ratio). Put shortly: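 Reporter cells (HEK293T, ER-beta-UAS-bla) receive compounds or DMSO after a 6 hr pre-incubation. They then incubate 16 hr at 37C/5% CO2, and fluorescence from LiveBLAzer B/G substrate is measured after 2 hours at room temperature.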
Sequence of Estrogen receptor beta (Homo sapiens) (Q92731 whole entry, looked up): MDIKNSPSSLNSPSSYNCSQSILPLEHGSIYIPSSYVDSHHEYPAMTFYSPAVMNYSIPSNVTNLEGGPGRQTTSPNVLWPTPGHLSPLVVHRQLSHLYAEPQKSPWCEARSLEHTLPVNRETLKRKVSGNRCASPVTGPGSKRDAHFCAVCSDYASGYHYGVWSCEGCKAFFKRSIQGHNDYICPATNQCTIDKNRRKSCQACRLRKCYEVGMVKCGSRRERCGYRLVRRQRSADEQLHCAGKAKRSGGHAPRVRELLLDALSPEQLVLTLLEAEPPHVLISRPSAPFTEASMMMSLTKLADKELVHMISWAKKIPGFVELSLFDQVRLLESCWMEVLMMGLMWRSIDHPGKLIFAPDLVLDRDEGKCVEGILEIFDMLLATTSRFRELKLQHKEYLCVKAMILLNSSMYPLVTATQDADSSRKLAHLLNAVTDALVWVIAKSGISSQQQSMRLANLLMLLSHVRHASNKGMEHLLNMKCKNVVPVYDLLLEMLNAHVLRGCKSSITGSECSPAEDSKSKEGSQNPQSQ

Assay [17] shares this target. Put plainly: qHTS assay to identify small molecule antagonists of the estrogen receptor beta (ER-beta) signaling pathway (AID 1259378; active means well fitted inhibition curve with a large enough effect in the signal ratio in the repeat runs, not every such curve was filed as active; the % refers to the signal ratio). Put shortly: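 ER-beta-UAS-bla HEK293T cells in 2% charcoal-stripped FBS medium treated with compound plus 1nM final 17-beta-estradiol for 16 hr at 37C. Beta-lactamase reporter read by FRET substrate fluorescence after 2 hours at room temperature.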

For assay [18], the target named is Progesterone receptor (Homo sapiens) (UniProt P06401). Put plainly: qHTS assay to identify small molecule antagonists of the progesterone receptor (PR) signaling pathway (AID 1346795; active means well fitted inhibition curve with a large enough effect in the signal ratio in the repeat runs, not every such curve was filed as active; the % refers to the signal ratio; further: potency means the concentration at half of the fitted maximal effect). Put shortly:
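Stimulus R5020 at 1 nM final; cells HEK293T PR-UAS-bla; medium with 2% charcoal-stripped FBS; compound exposure 16 hr at 37C, 5% CO2; detection by FRET beta-lactamase substrate, 2 hr, room temperature.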

Sequence of Estrogen receptor (Homo sapiens) (P03372 whole entry, looked up): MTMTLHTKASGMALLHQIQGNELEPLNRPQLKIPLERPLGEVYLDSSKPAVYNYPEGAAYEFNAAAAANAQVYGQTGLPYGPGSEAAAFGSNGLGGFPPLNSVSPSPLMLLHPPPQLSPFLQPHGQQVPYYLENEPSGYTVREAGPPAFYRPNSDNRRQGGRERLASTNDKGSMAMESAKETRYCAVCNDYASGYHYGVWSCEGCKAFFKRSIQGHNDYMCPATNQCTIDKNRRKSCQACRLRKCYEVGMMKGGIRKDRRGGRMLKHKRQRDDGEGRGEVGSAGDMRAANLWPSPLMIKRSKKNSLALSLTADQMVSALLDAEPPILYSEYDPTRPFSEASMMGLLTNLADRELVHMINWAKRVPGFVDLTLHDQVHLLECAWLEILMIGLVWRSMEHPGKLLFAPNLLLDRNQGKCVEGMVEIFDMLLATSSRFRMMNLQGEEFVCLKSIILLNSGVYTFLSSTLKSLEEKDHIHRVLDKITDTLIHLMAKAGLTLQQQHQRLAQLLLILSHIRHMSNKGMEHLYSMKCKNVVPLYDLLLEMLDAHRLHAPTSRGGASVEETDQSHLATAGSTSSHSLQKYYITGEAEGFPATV
Sequence of Progesterone receptor (Homo sapiens) (P06401 whole entry, looked up): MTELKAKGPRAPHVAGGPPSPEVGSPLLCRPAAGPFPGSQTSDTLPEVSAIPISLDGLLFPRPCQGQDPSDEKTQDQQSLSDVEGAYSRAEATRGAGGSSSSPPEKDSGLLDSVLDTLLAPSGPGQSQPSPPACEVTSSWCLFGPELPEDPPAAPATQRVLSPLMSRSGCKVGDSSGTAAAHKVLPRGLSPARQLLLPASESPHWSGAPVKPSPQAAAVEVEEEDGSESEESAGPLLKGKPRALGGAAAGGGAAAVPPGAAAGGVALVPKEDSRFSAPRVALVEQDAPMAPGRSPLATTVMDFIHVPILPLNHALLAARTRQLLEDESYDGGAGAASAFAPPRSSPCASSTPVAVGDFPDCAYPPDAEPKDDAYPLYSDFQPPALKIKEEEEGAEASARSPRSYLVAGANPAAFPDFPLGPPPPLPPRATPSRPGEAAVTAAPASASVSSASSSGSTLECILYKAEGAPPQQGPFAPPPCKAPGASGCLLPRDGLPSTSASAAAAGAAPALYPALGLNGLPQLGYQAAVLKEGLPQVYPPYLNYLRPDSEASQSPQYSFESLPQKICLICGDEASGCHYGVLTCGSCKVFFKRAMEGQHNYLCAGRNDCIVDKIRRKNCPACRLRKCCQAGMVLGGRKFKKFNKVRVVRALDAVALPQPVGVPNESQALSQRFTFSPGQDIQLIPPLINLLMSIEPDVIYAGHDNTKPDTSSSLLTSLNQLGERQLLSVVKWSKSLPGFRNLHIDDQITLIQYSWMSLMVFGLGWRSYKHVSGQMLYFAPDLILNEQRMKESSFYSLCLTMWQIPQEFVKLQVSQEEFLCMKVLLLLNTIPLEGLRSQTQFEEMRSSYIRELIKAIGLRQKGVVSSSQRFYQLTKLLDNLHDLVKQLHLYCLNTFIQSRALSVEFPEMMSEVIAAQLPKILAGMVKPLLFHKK

Consider `CCCCCCCCCCCCOCCO`, for which the Potency entry in assay [1], in [3], in assay [7], in assay [8], in assay [9] and in assay [10] was “inactive” throughout. Further, the Potency result in assay [12], in assay [13] and in assay [14] was “inactive” throughout. In addition, the call in assay [2], in assay [5] and in assay [11] was inactive. Further, the Potency is 48.6 µM (active) and inactive in [4]; 27.3 µM (active) and inactive in [6].

Consider `CCCCCOC(C)=O`, for which the Potency entry in assay [1], in [3], in assay [4], in assay [7], in assay [8] and in [10] was “inactive” in each case. Besides, the Potency result in assay [15], in [13] and in assay [14] was “inactive” throughout. Moreover, the outcome in [2], in assay [5] and in [11] was inactive. In addition, in [6], the Potency result was “inactive and 27.3 µM (active)”.

For the molecule `CC(C)(C)[C@@H](O)[C@@H](Cc1ccc(Cl)cc1)n1cncn1`, the Potency result in assay [1], in assay [3], in assay [16], in [17], in [7] and in assay [8] was “inactive” throughout. Also, the Potency entry in [10], in [12], in [13] and in assay [14] was “inactive” each time. Also, the result in assay [2], in assay [5] and in [11] was inactive. Moreover, in [18], the Potency was 48.2 µM (active).

Turning to `CN(C)CCC(c1ccc(Cl)cc1)c1ccccn1` (stereo not given), the Potency entry in [1], in assay [7], in assay [13], in [14] and in [18] was “inactive” each time. Moreover, the molecule was classed as inactive in [2], in assay [5] and in [11]. Also, the Potency in [3] is 61.3 µM (active) and inactive; in assay [4], 68.7 µM (active); in [6] it was 24.4 µM (active) and 17.2 µM (active); in assay [8], 48.7 µM (active).

`Cc1ccc(S(N)(=O)=O)cc1`: the Potency entry in assay [1], in assay [3], in assay [6], in assay [7], in assay [8] and in [10] was “inactive” each time. Besides, the Potency entry in assay [13] and in assay [14] was “inactive” in each case. The result in assay [2], in assay [5] and in assay [11] was inactive.

For the molecule `CN(C)CCCN`, the Potency result in assay [1], in assay [3], in assay [6], in [7], in assay [8] and in assay [10] was “inactive” each time. For the same molecule, the Potency entry in [15], in assay [13] and in assay [14] was “inactive” each time. Moreover, the molecule was classed as inactive in assay [2], in assay [5] and in [11].

With `C=C(C)C(=O)Nc1ccc(Cl)c(Cl)c1`, the Potency result in assay [1], in assay [3], in assay [16], in [17], in assay [7] and in [10] was “inactive” throughout. The Potency entry in assay [15], in [12], in assay [13] and in assay [14] was “inactive” throughout. In addition, the result in assay [2], in [5] and in assay [11] was inactive. Moreover, the Potency was 17.4 µM (active) and 43.1 µM (active) in assay [6]; 55 µM (active) and 54.3 µM (active) in [8]; 24.6 µM (active) and 48.4 µM (active) in assay [18].

Take `OCC(CO)(CBr)CBr`: the Potency entry in assay [1], in assay [3], in assay [4], in assay [6], in [7] and in assay [8] was “inactive” throughout. The Potency entry in assay [10], in assay [12], in [13], in [14] and in assay [18] was “inactive” each time. For the same molecule, the molecule was called inactive in [2], in assay [5] and in assay [11].

`CCCCOC(=O)COc1ccc(Cl)cc1Cl`: the Potency entry in [1], in assay [3], in assay [6], in assay [7], in assay [8] and in [10] was “inactive” each time. The Potency entry in assay [12], in [13] and in [14] was “inactive” throughout. The result in assay [2], in assay [5] and in assay [11] was inactive.

Take `O=C(O)c1ccccc1C(c1ccc(O)cc1)c1ccc(O)cc1`: the Potency entry in [1], in assay [3], in assay [6], in [16], in [7] and in [8] was “inactive” in each case. Moreover, the Potency entry in assay [9], in assay [10], in assay [15], in assay [12], in assay [13] and in assay [14] was “inactive” in each case. Also, the Potency result in assay [18] is “inactive”. In addition, the molecule was classed as inactive in [2], in [5] and in assay [11].

For the molecule `COc1ccc(Nc2ccccc2)c(C)c1`, the Potency entry in assay [1], in assay [3], in assay [4], in [6], in assay [7] and in [8] was “inactive” throughout. For the same molecule, the Potency entry in assay [10], in assay [15], in assay [13], in assay [14] and in assay [18] was “inactive” each time. Further, the molecule was classed as inactive in assay [2], in [5] and in [11].

With `c1ccc(OCCOc2ccccc2)cc1`, the Potency in assay [1] is 27.3 µM (active). The outcome in assay [2], in [5] and in assay [11] was inactive. Further, the Potency result in [3], in assay [6], in assay [16], in assay [7], in assay [8] and in [10] was “inactive” each time. For the same molecule, the Potency result in assay [15], in assay [12], in [13], in [14] and in assay [18] was “inactive” each time.

Turning to `CCCCCC/C(C=O)=C\c1ccccc1`, the Potency entry in [1], in assay [3], in [6], in assay [16], in [7] and in [8] was “inactive” throughout. Besides, the Potency entry in assay [10], in [13] and in assay [14] was “inactive” each time. Further, the molecule was classed as inactive in assay [2], in [5] and in assay [11].
